Out of some 290,000 compounds screened, about 11,000 (3.8%) were called active. The list comes from a sample in which actives are over-represented; it also holds similar structures and randomly drawn compounds. A number with no mark means an inactive call.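 The calls were made as follows: active = mean replicate inhibition above about 79%, with every replicate also reaching it (limit read from the data); inconclusive = only one of the two criteria met; inactive = mean below limit and not every replicate reaching it.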

The target of this assay is FAD-linked sulfhydryl oxidase ALR (Homo sapiens) (UniProt P55789). Nature of the assay: inhibitors of human ALR sulfhydryl oxidase, primary screen, biochemical, H2O2 detection, HRP-luminol luminescence, single point (AID 485317). To be noted: purified ALR, DTT oxidation, active compounds read high, concentration not given here.
Chain of FAD-linked sulfhydryl oxidase ALR (Homo sapiens) (P55789 whole entry, looked up): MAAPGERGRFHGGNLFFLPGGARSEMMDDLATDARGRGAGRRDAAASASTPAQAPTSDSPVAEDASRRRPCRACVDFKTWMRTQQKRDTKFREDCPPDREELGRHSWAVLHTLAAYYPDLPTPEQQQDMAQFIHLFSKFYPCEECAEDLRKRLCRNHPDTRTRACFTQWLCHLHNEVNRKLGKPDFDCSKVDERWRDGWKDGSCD
Consider `Cc1cc(NC(=O)C(C)SCC(=O)Nc2ccccc2N2CCCCC2)no1` (configuration not stated), for which the inhibition was 2.47%.

In the case of `Cc1cc(NC(=O)CCS(=O)(=O)c2ccc(F)cc2)no1`, the inhibition was -5.46%. For `Cc1ccccc1NC(=O)NCc1ccco1` the value was -5.6%; for `CC(C)(C)c1nnc(N/N=C/c2ccc(O)cc2)n(N)c1=O`, 98.8% (active); for `CCOc1ccc(/C=N/Nc2nncc(-c3ccccc3)n2)cc1OC`, -1.74%. With `CCOc1ccc(S(=O)(=O)Nc2ccc(OC)nc2)cc1`, the inhibition is -0.795%.

Turning to `COc1ccc2oc(-c3cccc(NC(=O)CSc4ccc(Cl)cc4)c3)nc2c1`, the inhibition is -8.13%. For `CC(C)(C)OC(=O)C[C@H]1C/C=C\C[C@@H](CC(=O)N[C@H](CO)Cc2ccccc2)C(=O)NC[C@@H](c2ccccc2)OC1=O` the value was -2.76%; for `COc1ccccc1NC(=O)CC(NCCN(C)C)C(=O)O` (configuration not stated), -8.47%. For `CSCC(NS(=O)(=O)c1ccc(C)cc1)C(=O)O` (configuration not stated) the value was 19.4%; for `Nc1nc(SCC(=O)Nc2ccc(Cl)cc2C(F)(F)F)n[nH]1`, 0.457%; for `C=CCC(Nc1ccccc1)c1cccc(OC)c1OC` (configuration not stated), 98.9% (active).

In the case of `O=C1C=C(c2ccccc2)CCC1`, the inhibition is 0.158%. For `Cc1cc(=O)[nH]c(SCC(N)=O)c1C#N` the value was -1.22%. The same measure for `Cc1cccc(CSc2nc3c(c(=O)n2C)SCC3)c1`: 99% (active). For `NC1=NC(c2ccc([N+](=O)[O-])cc2)N(c2ccc(F)cc2)C(N)=N1` (configuration not stated) the value was -1.48%.

Turning to `Cc1ccc(-c2c3c(=O)n(C)c(=O)n(C)c3cn2-n2cnnc2)cc1`, the inhibition is 97.2% (active). The same measure for `COc1ccc(C(=O)NC(=S)NNC(=O)CCc2ccccc2)cc1`: 24.8%; for `CCOC(=O)Cc1csc(NC(=O)C(C)(C)C)n1`: -0.763%.

Turning to `CC(C)(C)Nc1c(N)c(=O)oc2ccccc12`, the inhibition was 72.1%. Turning to `COC(=O)c1ccccc1NC(=O)c1ccccc1NS(C)(=O)=O`, the inhibition was 4.54%. Take `COc1ccc(C(=O)NCc2nnc(SCC(=O)Nc3cccc(OC)c3)o2)cc1`: the inhibition is -14.1%. Turning to `O=C(c1cc(-c2ccc(Cl)cc2)on1)N1CCN(c2ccccc2)CC1`, the inhibition was 4.35%. On to `COc1ccc(OCC(=O)N2CCN(C(=O)c3cccs3)CC2)cc1`, for which the inhibition was -3.05%. For `O=C(COC(=O)c1ccc(Br)o1)NC12CC3CC(CC(C3)C1)C2` the value was -1.81%; for `NC(=O)c1c(NC(=O)c2ccccc2)sc2c1CCCC2`, -3.69%. Regarding `Cc1ccccc1NC(=O)Cc1nc(COC(=O)c2cccnc2Cl)cs1`, the inhibition is 31.8%. For `CN1C(=O)c2cccc3c(N)ccc(c23)C1=O` the value was -15.1%. The same measure for `COc1ccccc1C(=O)N1CCN=C1SCc1cccnc1`: 96.4% (active); for `CSCCC(NC(=O)COc1ccccc1)C(=O)OCCOc1ccc(F)cc1` (configuration not stated): -0.0039%. For `S=C(Nc1ccc(Br)cc1Cl)NC1CCN(Cc2ccccc2)CC1` the value was -0.861%; for `Cc1ccc(C)c(NC(=O)COC(=O)c2nn(C)c(=O)c3ccccc23)c1`, -9.61%; for `CN(CC(=O)NC1CCCCC1)S(=O)(=O)c1cccc2cccnc12`, 89.5% (active).

For the compound `COCCCn1c(SCC(=O)Nc2oc(C)c3c(C)n[nH]c(=O)c23)nc2sc3c(c2c1=O)CCC3`, the inhibition was -9.92%. The same measure for `CCN(Cc1ccccc1)C(=O)Cc1ccc(OC)c(S(=O)(=O)N2CCOCC2)c1`: -3.18%. The same measure for `O=c1cc(CO)oc(C(Nc2cccc(C(F)(F)F)c2)c2ccccn2)c1O` (configuration not stated): 52.2%; for `CCN(CC(=O)NC(C)C)C(=O)c1cc(S(=O)(=O)N2CCCCC2)ccc1N1CCCCC1`: -1.75%. For `O=C(Cn1cnc2c(OCc3ccccc3)ncnc21)NCCCn1ccnc1` the value was -1.71%; for `O=C(N/N=C/c1c[nH]c2ccccc12)c1ccccc1O`, 41.8%. On to `Cn1c(CC(=O)NNC(=O)c2ccccc2F)nc2ccccc21`, for which the inhibition was -4.08%. The same measure for `CCOC(=O)c1c(C)[nH]c(C(=O)OCC(=O)N2CCCC2=O)c1C`: 1.73%; for `CCCN1C2CCCC1CC(NC(=O)c1cccc(OC)c1)C2` (configuration not stated): -4.94%. The same measure for `CC(NC(=O)COC(=O)CCC(=O)c1ccc(Cl)cc1)c1ccccc1` (configuration not stated): -2.75%. For `Cc1csc(NC(=O)CSc2nc(=O)cc(N)n2-c2ccc(F)cc2)n1` the value was 91.6% (active). Regarding `COc1ccc(NC(=O)CSc2nncc(=O)n2N)cc1OC`, the inhibition was 87% (active). As to `O=C(c1ccc(NS(=O)(=O)c2ccc3[nH]c(=O)[nH]c3c2)cc1)N1CCCCC1`, the inhibition was 0.0938%. `COc1ccc(N2CCN(C(=O)CNC(=O)c3ccc(Br)o3)CC2)cc1`: the inhibition is 94% (active). The same measure for `O=C(CSc1nc(Nc2ccccc2)nc(N2CCOCC2)n1)Nc1cc(Cl)ccc1O`: -0.209%; for `COc1cc(/C=C/C(=O)OCC(=O)NCCCc2ccccc2)ccc1O`: 92.7% (active). The same measure for `Nc1cccc(CCc2nc3ccccc3[nH]2)c1`: 1.01%; for `Cc1csc(NC(=O)CSc2nc(=O)n(CCCN(C)C)c3c2CCC3)n1`: -272%. The same measure for `O=C(OCC1OC(Oc2ccc(O)cc2)C(O)C(O)C1O)c1ccccc1` (configuration not stated): 23.2%; for `Cc1cc(C(=O)OCC(=O)Nc2nccs2)c2ccccc2n1`: -1.42%; for `Fc1ccc(-c2ccc(-c3nn4c(-c5ccco5)nnc4s3)o2)cc1`: 98.5% (active). `COCCCn1c(SCC(=O)Nc2ccccc2)nnc1-c1ccncc1`: the inhibition is -6.22%. For `Cc1ccc(N2CCN(c3ccc(C)cc3)C2c2ccccn2)cc1` the value was 86.9% (active); for `CCOC(=O)N1CCN(C(=O)c2ccc(S(=O)(=O)c3ccc(C)cc3)c(NC(C)=O)c2)CC1`, 4.26%; for `Clc1ccc(CN2CCN(/N=C/c3cccnc3)CC2)cc1`, 14.2%. The same measure for `O=C(c1cc2ccccc2o1)N1CCN(S(=O)(=O)c2ccc(Cl)s2)CC1`: -0.962%. The same measure for `CCOC(=O)c1c(C)[nH]c(C(=O)OCC(=O)c2ccc(OC)cc2OC)c1C`: -8.98%.

As for `COC(=O)C1=C(C)N(c2ccc(Br)cc2)C(=O)/C1=C\c1ccco1`, the inhibition was 3.31%.

Consider `Cc1ccccc1N1CC(C(=O)Nc2ccc3c(c2)OCO3)CC1=O` (configuration not stated), for which the inhibition is -35.2%. Take `O=C(CCc1[nH]c2ccccc2c1Sc1ccccc1)N(CCO)CCO`: the inhibition is 99% (active). On to `O=C(/C=C/c1ccc(Cl)cc1Cl)NCc1ccco1`, for which the inhibition is -6.98%. For `COc1cc(/C=C(\C#N)C(=O)Nc2ccc3ccccc3c2)c([N+](=O)[O-])cc1OC` the value was -17.7%; for `O=C(c1cccs1)N1CCC(c2nc3ccccc3s2)CC1`, 98.7% (active). For `O=C(CSc1ncnc2sccc12)NC1CCS(=O)(=O)C1` (configuration not stated), the inhibition was -0.589%. The same measure for `O=C(CSc1nnc(-c2cccnc2)n1Cc1ccco1)c1ccc(Cl)cc1`: 54.6%; for `Cc1ccc2nc(-c3ccccc3)cc(C(=O)O)c2c1`: 89.7% (active); for `Cc1ccc(Cl)c(OCC(=O)N(C)CC(=O)Nc2ccc(N3CCOCC3)cc2)c1`: 52.9%.

Consider `CCc1c(O)nc(SCC(=O)Nc2ccccc2)n(C(C)CC)c1=O` (configuration not stated), for which the inhibition was 98.8% (active). `COc1ccccc1NC(=O)COC(=O)CNC(=O)C1CCCCC1`: the inhibition is -0.565%. For `CCCCNC(=O)CCn1c(=S)[nH]c2cc3c(cc2c1=O)OCO3` the value was 5.42%; for `O=C(CCCN=C1NS(=O)(=O)c2ccccc21)OCC(=O)c1ccc(F)c(F)c1`, -7.91%; for `CCCCN(C(=O)CCNC(=O)NC12CC3CC(CC(C3)C1)C2)c1c(N)n(CCCC)c(=O)[nH]c1=O`, -9.44%.

`CO[C@@H]1[C@@H](OC(N)=O)[C@@H](O)C(Oc2ccc3c(O)c(NC(=O)c4ccc(O)c(CC=C(C)C)c4)c(=O)oc3c2C)OC1(C)C` (some centres not stated): the inhibition was 1.83%. Take `CC(=O)Nc1ccc(SC[C@H](Cc2ccccc2)N2CC[C@@H](C)CCC2=O)cc1`: the inhibition was 97.9% (active). The same measure for `O=C(O)c1ccccc1NC(=O)c1ccccc1-c1ccccc1C(=O)O`: -5.64%. For `Cc1ccc(S(=O)(=O)N(C)C)cc1NC(=O)COC(=O)/C=C/c1cccs1`, the inhibition was -0.0664%. For `O=C(CC(=O)Nc1ccc(Cl)c(Cl)c1)N/N=C/c1ccc(O)cc1` the value was 98.1% (active); for `CCn1c(SC(C)C(=O)Nc2ccc(N3CCOCC3)cc2)nnc1-c1ccco1` (configuration not stated), 46.7%.

Take `COc1cc(/C=N/Nc2ccc(C)cc2)cc(Br)c1O`: the inhibition is 98.4% (active). For `CC(=O)c1ccc(NC(=O)CSc2nc3ccccc3c(=O)n2CCCN2CCOCC2)cc1` the value was 23.1%; for `CCOC(=O)CSC1=C(C#N)C(c2sccc2C)CC(=O)N1` (configuration not stated), 2.21%. For `CN1CCN(S(=O)(=O)c2ccc(Nc3ccc(F)cc3)nc2)CC1` the value was -2.65%.

In the case of `Cc1cc(=O)oc2cc(OCCC[n+]3ccccc3)ccc12`, the inhibition was -10.6%. For `CCCC[C@@H]1CN=C(N)N1CCc1cc(C(F)(F)F)cc(C(F)(F)F)c1` the value was -42.9%. On to `COC(=O)c1c(NC(=O)c2cccs2)sc2c1CCCC2`, for which the inhibition is -1.37%. For `NC(=O)NC(CC(=O)NNC(=O)c1ccccn1)c1ccc(Cl)cc1` (configuration not stated) the value was -14%. For `C=CCSc1nnc(N2C(=O)C(O)=C(C(=O)c3ccco3)C2c2ccc(F)cc2)s1` (configuration not stated) the value was 98% (active); for `Cc1occc1C(=O)N/N=C/c1ccc(-c2cccc([N+](=O)[O-])c2)o1`, -4.94%. Turning to `CCOc1ccc(Br)cc1S(=O)(=O)Nc1ccc(S(=O)(=O)Nc2cc(C)on2)cc1`, the inhibition is 13.7%.

As usually defined, the inhibition is the relative decrease from the control value, in per cent.

For the origin of these results see PubChem BioAssay AID485317 (Broad Institute, 2010).
